Results taken from PubChem BioAssay (Tox21).
Active and inactive are the calls of the source. Entries that show only a call come without a potency. The call rests on the fitted dose curve; in most records, active means well fitted activation curve with a large enough effect in the repeat runs; inconclusive means weak or mixed curves; inactive means flat fitted curve, though single readings scatter.

Molecular target: KiSS-1 receptor (Homo sapiens) (UniProt Q969F8)
Test: Human kisspeptin (KISS1R) small molecule agonists, calcium flux assay in KISS1R-HEK293 cells (AID 1920064)
Conditions: KISS1R-HEK293, calcium flux fluorescence, agonist; series mostly up to 76.8 µM
Procedure, shortened: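 HEK293 cells stably expressing human KISS1R were loaded with calcium dye for 1 h at 37 C, then given compound; fluorescence (Ex/Em 480/540) was read kinetically for 3 min. Fifteen concentrations, triplicate.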

KiSS-1 receptor (Homo sapiens), sequence (Q969F8 whole entry, looked up): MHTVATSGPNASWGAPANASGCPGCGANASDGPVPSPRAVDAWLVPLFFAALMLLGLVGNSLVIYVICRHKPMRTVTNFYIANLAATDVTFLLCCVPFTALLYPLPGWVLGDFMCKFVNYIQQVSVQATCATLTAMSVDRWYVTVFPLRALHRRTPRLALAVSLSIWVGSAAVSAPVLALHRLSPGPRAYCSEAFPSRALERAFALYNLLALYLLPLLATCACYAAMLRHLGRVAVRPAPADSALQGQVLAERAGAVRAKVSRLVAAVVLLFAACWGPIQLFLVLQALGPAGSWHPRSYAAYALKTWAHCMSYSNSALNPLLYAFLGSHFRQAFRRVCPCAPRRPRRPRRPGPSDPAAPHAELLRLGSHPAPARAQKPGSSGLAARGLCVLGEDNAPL

Row | SMILES | Potency
1 | NC(=O)N/N=C/c1ccc([N+](=O)[O-])o1 | inactive
2 | COc1ccc2c(c1)c(CC(=O)O)c(C)n2C(=O)c1ccc(Cl)cc1 | inactive
3 | Cc1ccc(C(=O)O)o1 | inactive
4 | C1CNCCN1 | inactive
5 | CNC[C@H](O)[C@@H](O)[C@H](O)[C@H](O)CO | inactive
6 | Nc1c2c(nc3ccccc13)CCCC2 | inactive
7 | CCC(C)OC(=O)c1ccc(O)cc1 (stereo not drawn) | inactive
8 | C=C(C)C(=O)OCCC[Si](OC)(OC)OC | inactive
9 | O=C(O)c1ccccc1Nc1cccc(C(F)(F)F)c1 | inactive
10 | CC1(C)O[C@@H]2C[C@H]3[C@@H]4C[C@H](F)C5=CC(=O)CC[C@]5(C)[C@H]4[C@@H](O)C[C@]3(C)[C@]2(C(=O)CO)O1 | inactive
11 | O=C(O)C(=O)O | inactive
12 | CCC(C)(O)CCCC(C)C (stereo not drawn) | inactive
13 | O=C(c1ccccc1)C(O)c1ccccc1 (stereo not drawn) | inactive
14 | Cc1ccc(C)c(C)c1 | inactive
15 | CCc1cccc2c3c([nH]c12)C(CC)(CC(=O)O)OCC3 (stereo not drawn) | inactive
16 | CC(=O)Nc1c(I)c(NC(C)=O)c(I)c(C(=O)O)c1I | inactive
17 | CC(C)=CCC/C(C)=C/C=O | inactive
18 | CC1=CC2C3CC(C=C3C)C2C1 (stereo not drawn) | inactive
19 | COc1cc([C@@H]2c3cc4c(cc3[C@H](O)[C@H]3COC(=O)[C@H]23)OCO4)cc(OC)c1OC | inactive
20 | CCCCCC1=CCCC1=O | inactive
21 | [Na+] | inactive
22 | Cc1ccc(C)c(O)c1 | inactive
23 | O=C(OCc1ccccc1)c1ccccc1 | inactive
24 | Oc1c(Cl)cc(Cl)c(Cl)c1Cl | inactive
25 | Oc1ccc(Cl)cc1Cc1cc(Cl)ccc1O | inactive
26 | Clc1ccc(Cl)c(Cl)c1Cl | inactive
27 | c1ccc2c(c1)c1cccc3ccc4cccc2c4c31 | inactive

Row | SMILES | Potency
28 | CC(=O)c1ccccc1 | inactive
29 | C[C@]12C[C@H](O)[C@H]3[C@@H](CCC4=CC(=O)CC[C@@]43C)[C@@H]1CC[C@@H]2C(=O)CO | inactive
30 | O=c1[nH]cnc2c1ncn2[C@H]1CC[C@@H](CO)O1 | inactive
31 | O=C(OCCOCCOC(=O)c1ccccc1)c1ccccc1 | inactive
32 | CC(O)(P(=O)(O)O)P(=O)(O)O | inactive
33 | O=c1[nH]nnc2ccccc12 | inactive
34 | CC1=C(C)S(=O)(=O)CCS1(=O)=O | inactive
35 | CCOC(=O)CC(=O)OCC | inactive
36 | O=C1CCCCCN1 | inactive
37 | Cc1cnc(NC(=O)C2=C(O)c3ccccc3S(=O)(=O)N2C)s1 | inactive
38 | C=C(C#N)C(=O)OCC | inactive
39 | O=C(OCC1CCC2OC2C1)C1CCC2OC2C1 (stereo not drawn) | inactive
40 | CC1=CC(=O)CC(C)(C)C1 | inactive
41 | CCCCCCCCCCCCCC[N+](C)(C)C | inactive
42 | CC(O)CC(C)(C)O (stereo not drawn) | inactive
43 | OC[C@H]1O[C@@H](Oc2ccc(O)cc2)[C@H](O)[C@@H](O)[C@@H]1O | inactive
44 | C[N+](C)(C)CCCCCC[N+](C)(C)C | inactive
45 | O=C(O)Cn1c(=O)n(Cc2ccc(Br)cc2F)c(=O)c2ccc(Cl)cc21 | inactive
46 | Cc1ccc(S(=O)(=O)N=C=O)cc1 | inactive
47 | O=c1cc[nH]c(=S)[nH]1 | inactive
48 | C[C@]12C=CC(=O)C=C1CC[C@@H]1[C@@H]2C(=O)C[C@@]2(C)[C@H]1CC[C@]2(O)C(=O)CO | inactive
49 | O=C(O)CCCCCCCC(=O)O | inactive
50 | C#CC1(O)CC[C@H]2[C@@H]3CCC4=CCCC[C@@H]4[C@H]3CC[C@@]21C (stereo partly drawn) | inactive
51 | CCC(C)C=O (stereo not drawn) | inactive
52 | CC(O)COc1ccccc1 (stereo not drawn) | inactive
53 | O=C1O[C@H]([C@@H](O)CO)C(O)=C1O | inactive
